Test results: paper PMC4081100, “A DNA-binding-site landscape and regulatory network analysis for NAC transcription factors in Arabidopsis thaliana”

Experiments:
Experiment in all cases: universal protein binding microarray (PBM); transcription factors of Arabidopsis thaliana; high values mean tight binding
Settings in all cases: protein: recombinant; tags: GST; chain copies: 2; dsDNA, one strand shown
GST-ANAC092(1-176) = molecular target: T1, GST-ANAC092(1-176) (Arabidopsis thaliana, UniProt Q9FKA0 1-176)
T1 sequence: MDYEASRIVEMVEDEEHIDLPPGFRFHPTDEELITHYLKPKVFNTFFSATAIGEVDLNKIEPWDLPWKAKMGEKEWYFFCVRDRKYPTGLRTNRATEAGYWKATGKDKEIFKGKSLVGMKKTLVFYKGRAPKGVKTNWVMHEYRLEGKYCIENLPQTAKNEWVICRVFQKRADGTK
Procedure, shortened: (§1)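 For zinc-finger proteins, zinc acetate was added while GST-tagged NAC-domain, full-length or DNA-binding-domain proteins were induced in cells. Purification used glutathione–Sepharose 4B, and quantification used A280 or anti-GST western blot. Custom all-10-mer Agilent 4 × 180K arrays, made double-stranded by primer extension, each received a protein at 200 to 500 nM final in duplicate. Scoring covered gapped and ungapped 8-mers, with binding given as the normalised enrichment score (E-score).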

GST-ANAC019 NAC domain = molecular target: T2, GST-ANAC019 NAC domain (Arabidopsis thaliana, UniProt Q9C932 14-162)
T2 sequence: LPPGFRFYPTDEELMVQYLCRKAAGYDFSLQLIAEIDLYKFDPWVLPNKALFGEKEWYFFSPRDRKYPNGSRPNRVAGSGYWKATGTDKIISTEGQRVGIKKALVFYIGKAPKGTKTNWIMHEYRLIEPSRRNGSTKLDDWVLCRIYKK
Procedure, shortened: as §1

GST-ANAC055(1-171) = molecular target: T3, GST-ANAC055(1-171) (Arabidopsis thaliana, UniProt Q9LDY8 1-171)
T3 sequence: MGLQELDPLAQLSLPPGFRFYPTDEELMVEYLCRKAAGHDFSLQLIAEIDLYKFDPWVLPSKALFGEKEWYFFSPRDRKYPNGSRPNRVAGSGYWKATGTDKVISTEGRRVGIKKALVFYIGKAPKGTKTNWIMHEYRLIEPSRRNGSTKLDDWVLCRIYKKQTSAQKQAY
Procedure, shortened: as §1

GST-ATAF1 NAC domain = molecular target: T4, GST-ATAF1 NAC domain (Arabidopsis thaliana, UniProt Q39013 7-158)
T4 sequence: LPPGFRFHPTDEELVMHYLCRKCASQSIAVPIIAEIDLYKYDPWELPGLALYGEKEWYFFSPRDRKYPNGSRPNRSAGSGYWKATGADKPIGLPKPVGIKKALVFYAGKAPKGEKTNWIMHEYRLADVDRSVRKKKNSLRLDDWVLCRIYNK
Procedure, shortened: as §1

[1] = molecular target: T5, GST-ANAC092(1-285) full length (Arabidopsis thaliana, UniProt Q9FKA0 1-285)
T5 sequence: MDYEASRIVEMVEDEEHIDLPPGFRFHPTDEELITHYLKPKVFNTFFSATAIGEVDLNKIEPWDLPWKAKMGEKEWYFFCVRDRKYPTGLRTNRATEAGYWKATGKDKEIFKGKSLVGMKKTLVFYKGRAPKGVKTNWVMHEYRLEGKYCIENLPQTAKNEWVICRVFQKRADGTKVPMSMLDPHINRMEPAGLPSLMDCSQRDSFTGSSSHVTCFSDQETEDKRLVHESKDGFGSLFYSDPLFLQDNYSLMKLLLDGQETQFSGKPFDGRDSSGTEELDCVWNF
Procedure, shortened: as §1

GST-NAP(1-166) = molecular target: T6, GST-NAP(1-166) (Arabidopsis thaliana, UniProt O49255 1-166)
T6 sequence: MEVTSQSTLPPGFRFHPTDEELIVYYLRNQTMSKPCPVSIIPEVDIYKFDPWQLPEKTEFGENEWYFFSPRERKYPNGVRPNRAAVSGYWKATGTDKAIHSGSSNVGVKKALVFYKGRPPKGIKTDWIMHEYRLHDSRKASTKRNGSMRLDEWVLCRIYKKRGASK
Procedure, shortened: as §1

GST-NST2(1-184) = molecular target: T7, GST-NST2(1-184) (Arabidopsis thaliana, UniProt Q9M274 1-184)
T7 sequence: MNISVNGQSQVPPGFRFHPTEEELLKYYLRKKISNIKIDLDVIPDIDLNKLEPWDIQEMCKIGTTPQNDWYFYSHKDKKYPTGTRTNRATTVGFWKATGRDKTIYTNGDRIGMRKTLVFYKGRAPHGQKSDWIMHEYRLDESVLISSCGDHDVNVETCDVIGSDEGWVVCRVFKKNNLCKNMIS
Procedure, shortened: as §1

GST-NTL8 NAC domain = molecular target: T8, GST-NTL8 NAC domain (Arabidopsis thaliana, UniProt Q9XIN7 14-156)
T8 sequence: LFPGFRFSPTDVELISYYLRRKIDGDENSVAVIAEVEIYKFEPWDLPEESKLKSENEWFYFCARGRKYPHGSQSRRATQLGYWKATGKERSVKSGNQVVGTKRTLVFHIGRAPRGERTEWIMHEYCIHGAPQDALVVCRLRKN
Procedure, shortened: as §1

GST-SND1(1-203) = molecular target: T9, GST-SND1(1-203) (Arabidopsis thaliana, UniProt Q9LPI7 1-203)
T9 sequence: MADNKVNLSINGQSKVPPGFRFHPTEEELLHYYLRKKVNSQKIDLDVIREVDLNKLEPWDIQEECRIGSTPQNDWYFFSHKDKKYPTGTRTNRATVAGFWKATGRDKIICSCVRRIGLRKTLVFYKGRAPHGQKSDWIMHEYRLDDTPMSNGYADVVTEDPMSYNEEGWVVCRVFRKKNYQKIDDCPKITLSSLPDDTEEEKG
Procedure, shortened: as §1

GST-VND3 NAC domain = molecular target: T10, GST-VND3 NAC domain (Arabidopsis thaliana, UniProt Q9FH59 12-162)
T10 sequence: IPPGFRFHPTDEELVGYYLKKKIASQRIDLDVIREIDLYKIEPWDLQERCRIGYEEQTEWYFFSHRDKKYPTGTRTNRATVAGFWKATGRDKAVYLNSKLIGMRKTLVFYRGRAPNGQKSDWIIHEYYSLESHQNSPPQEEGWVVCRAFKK
Procedure, shortened: as §1

GST-VND7 NAC domain = molecular target: T11, GST-VND7 NAC domain (Arabidopsis thaliana, UniProt Q9C8W9 9-158)
T11 sequence: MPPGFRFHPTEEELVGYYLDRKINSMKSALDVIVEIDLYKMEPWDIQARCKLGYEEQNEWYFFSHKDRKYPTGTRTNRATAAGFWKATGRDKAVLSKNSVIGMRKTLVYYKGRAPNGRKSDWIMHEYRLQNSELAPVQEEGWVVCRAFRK
Procedure, shortened: as §1

Sequence | binding signal (GST-ANAC092(1-176)) [E-score] | binding signal (GST-ANAC019 NAC domain) [E-score] | binding signal (GST-ANAC055(1-171)) [E-score] | binding signal (GST-ATAF1 NAC domain) [E-score] | binding signal [1] [E-score] | binding signal (GST-NAP(1-166)) [E-score] | binding signal (GST-NST2(1-184)) [E-score] | binding signal (GST-NTL8 NAC domain) [E-score] | binding signal (GST-SND1(1-203)) [E-score] | binding signal (GST-VND3 NAC domain) [E-score] | binding signal (GST-VND7 NAC domain) [E-score]
GTGCCGTA | 0.427 | 0.467 | 0.432 | 0.413 | 0.449 | 0.412 | 0.263 | 0.102 | 0.377 | 0.443 | 0.453
TGCGTAAA | 0.396 | 0.205 | 0.131 | 0.216 | 0.386 | 0.162 | 0.291 | 0.0652 | 0.447 | 0.26 | 0.244
ACGTTACC | 0.458 | 0.263 | 0.197 | 0.195 | 0.467 | 0.218 | 0.331 | 0.384 | 0.462 | 0.249 | 0.176
CACGGAAC | 0.397 | 0.48 | 0.466 | 0.397 | 0.425 | 0.414 | 0.175 | 0.127 | 0.0702 | 0.446 | 0.478
TACGGCAA | 0.409 | 0.409 | 0.363 | 0.381 | 0.422 | 0.362 | 0.212 | 0.192 | 0.381 | 0.417 | 0.419
GCACGGAA | 0.388 | 0.472 | 0.457 | 0.357 | 0.413 | 0.437 | 0.2 | 0.193 | 0.156 | 0.402 | 0.453
GTAACGTA | 0.451 | 0.367 | 0.189 | 0.322 | 0.467 | 0.315 | 0.321 | 0.13 | 0.489 | 0.338 | 0.402
ATACGGAA | 0.33 | 0.436 | 0.394 | 0.332 | 0.399 | 0.372 | 0.223 | 0.0989 | 0.219 | 0.371 | 0.38
CACGACAC | 0.321 | 0.41 | 0.372 | 0.338 | 0.355 | 0.343 | 0.134 | 0.0614 | 0.0543 | 0.299 | 0.348
ACGTCTCT | 0.0939 | 0.451 | 0.412 | 0.452 | 0.243 | 0.381 | 0.175 |  | 0.0793 | 0.418 | 0.442
CGTACGCA | 0.392 | 0.359 | 0.328 | 0.291 | 0.433 | 0.365 | 0.24 | 0.0905 | 0.32 | 0.378 | 0.341
AACACGTT | 0.375 | 0.262 | 0.284 | 0.228 | 0.426 | 0.259 | 0.222 | 0.132 | 0.202 | 0.281 | 0.203
ACGGAACC | 0.361 | 0.454 | 0.446 | 0.38 | 0.4 | 0.461 | 0.12 | 0.172 | 0.235 | 0.382 | 0.435
ACGGCAAT | 0.298 | 0.409 | 0.375 | 0.283 | 0.366 | 0.236 | 0.286 | 0.188 | 0.226 | 0.3 | 0.317
AGTTACGC | 0.273 | 0.134 | 0.0766 | 0.124 | 0.275 | 0.115 | 0.245 |  | 0.412 | 0.103 | 0.0942
AAATACGT | 0.196 | 0.226 | 0.244 | 0.346 | 0.35 | 0.29 | 0.209 | 0.101 | 0.21 | 0.408 | 0.263
ATGCCGTA | 0.373 | 0.395 | 0.355 | 0.385 | 0.41 | 0.36 | 0.117 | 0.0526 | 0.307 | 0.412 | 0.432
AACACGCA | 0.469 | 0.415 | 0.345 | 0.315 | 0.477 | 0.386 | 0.263 |  | 0.335 | 0.346 | 0.34
CTCACGCA | 0.416 | 0.359 | 0.211 | 0.0962 | 0.41 | 0.171 | 0.22 | 0.0698 | 0.286 | 0.194 | 0.193
ACGTTACG | 0.389 | 0.302 | 0.299 | 0.268 | 0.441 | 0.341 | 0.287 | 0.13 | 0.44 | 0.333 | 0.39
ATTGCGTA | 0.482 | 0.375 | 0.333 | 0.32 | 0.485 | 0.423 | 0.409 | 0.0931 | 0.491 | 0.444 | 0.453
CACGTAAC | 0.466 | 0.479 | 0.452 | 0.436 | 0.467 | 0.468 | 0.279 | 0.242 | 0.321 | 0.44 | 0.47
CACGCAAC | 0.496 | 0.486 | 0.463 | 0.437 | 0.498 | 0.489 | 0.444 | 0.181 | 0.482 | 0.476 | 0.484
ACGGCACC | 0.406 | 0.425 | 0.358 | 0.375 | 0.452 | 0.381 | 0.0937 |  | 0.237 | 0.318 | 0.333
ACACGTAA | 0.481 | 0.477 | 0.469 | 0.439 | 0.481 | 0.465 | 0.316 |  | 0.288 | 0.461 | 0.476
ACGCAAAC | 0.459 | 0.391 | 0.265 | 0.258 | 0.471 | 0.368 | 0.357 | 0.0692 | 0.431 | 0.378 | 0.314
TGCGTACA | 0.372 | 0.307 | 0.288 | 0.272 | 0.437 | 0.289 | 0.279 | 0.0577 | 0.393 | 0.305 | 0.281
